An excerpt weighted towards active compounds, which were near 1.6% of everything screened.
MLLE-PAM2 inh: inhibitors of PABP1 MLLE–PAM2 peptide binding, primary screen, biochemical, fluorescence polarization, FITC-PAM2, GST-MLLE; Polyadenylate-binding protein 1 (Homo sapiens), P11940; 360,000 tested, 0.36% active; inhibition, % at 20 µM; in the data active = inhibition above about 35%, passing the limit was not always enough;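 note: plate controls were DMSO wells with GST-MLLE for no effect and wells lacking GST-MLLE protein for full effect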
eIF4E 4G PPI: eIF4E–eIF4G protein interaction inhibitors, primary screen, biochemical, uHTS, TR-FRET, eIF4GI fragment; 220,000 tested, 0.37% active; inhibition, % at 21.7 µM; TR-FRET eIF4E-eIF4GI(517-606) binding, 2 h; Eukaryotic translation initiation factor 4E (Mus musculus) + Eukaryotic translation …;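 active = inhibition above about 30%, limit read from the data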;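 note: 0% = full FRET control wells and 100% = background wells lacking eIF4GI fragment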
eIF4H inh: human eIF4H binding inhibitors, primary screen, translation initiation inhibitor project, biochemical, uHTS, fluorescence polarization; Eukaryotic translation initiation factor 4H (Homo sapiens), Q15056; eIF4H fluorescence polarization binding assay; inhibition, % at 35 µM; 290,000 tested, 0.94% active; AID 2012, 2009;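 note: calls also rest on retests at 20 µM and on dose response follow-up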
PERK inhibitor: block of dimerizer-induced PERK translation repression, primary screen, PERK inhibitor project, CHO PERK-DD cells, SEAP luminescence, HTS. Eukaryotic translation initiation factor 2-alpha kinase 3 (Homo sapiens), Q9NZJ5. CHO PERK-DD fusion, SEAP luminescence translation reporter. inhibition, % at 5.6 µM. 220,000 tested, 0.17% active. AID 1416, 2008;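 active = inhibition above the mean inhibition of all tested compounds plus 3 SD, set separately per screening campaign, cut at about 2.9% in these data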;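 note: PERK kinase domain activated by AP20187 dimerizer at 100 nM; 0% = DMSO with dimerizer and 100% = rapamycin at 8.4 µM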
Target sequence (Q9NZJ5 whole entry, looked up, the tested form may be a part): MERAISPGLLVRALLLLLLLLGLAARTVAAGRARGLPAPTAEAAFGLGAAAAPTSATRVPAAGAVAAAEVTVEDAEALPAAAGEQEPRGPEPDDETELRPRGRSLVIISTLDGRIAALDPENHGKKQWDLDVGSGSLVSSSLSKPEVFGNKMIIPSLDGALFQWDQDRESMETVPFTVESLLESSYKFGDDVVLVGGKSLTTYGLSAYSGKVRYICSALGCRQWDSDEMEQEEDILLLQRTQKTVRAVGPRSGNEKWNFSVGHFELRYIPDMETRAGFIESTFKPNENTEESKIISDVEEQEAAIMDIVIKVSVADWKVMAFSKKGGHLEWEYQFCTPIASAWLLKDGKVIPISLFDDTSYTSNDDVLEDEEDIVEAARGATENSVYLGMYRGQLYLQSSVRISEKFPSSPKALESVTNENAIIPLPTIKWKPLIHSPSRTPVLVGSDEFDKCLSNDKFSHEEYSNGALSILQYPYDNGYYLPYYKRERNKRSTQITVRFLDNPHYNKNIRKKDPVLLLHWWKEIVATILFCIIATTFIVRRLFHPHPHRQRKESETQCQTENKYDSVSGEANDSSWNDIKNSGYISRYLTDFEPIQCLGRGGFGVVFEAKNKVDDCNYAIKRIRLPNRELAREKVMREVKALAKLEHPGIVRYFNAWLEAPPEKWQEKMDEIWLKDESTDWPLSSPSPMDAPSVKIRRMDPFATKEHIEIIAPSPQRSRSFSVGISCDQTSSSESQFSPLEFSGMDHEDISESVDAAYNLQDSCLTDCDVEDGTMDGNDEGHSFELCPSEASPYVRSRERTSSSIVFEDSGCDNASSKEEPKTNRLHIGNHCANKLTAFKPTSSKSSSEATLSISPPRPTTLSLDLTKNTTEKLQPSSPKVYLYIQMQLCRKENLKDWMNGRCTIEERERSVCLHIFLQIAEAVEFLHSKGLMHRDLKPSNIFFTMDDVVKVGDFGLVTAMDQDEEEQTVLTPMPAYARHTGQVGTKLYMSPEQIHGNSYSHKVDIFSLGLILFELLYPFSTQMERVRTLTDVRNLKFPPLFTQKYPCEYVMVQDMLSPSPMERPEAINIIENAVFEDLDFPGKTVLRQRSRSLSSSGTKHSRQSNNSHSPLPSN
PABP polyA inh: PABP poly(A) RNA binding inhibitors, primary screen, biochemical, fluorescence polarization, uHTS; AID 2014, 2009; calls only at 35 µM; Polyadenylate-binding protein 1 (Homo sapiens), P11940; 290,000 tested, 1% active;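 note: calls also rest on retests at 20 µM and on dose response follow-up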
* marks the source's active call; other numbers are inactive results; [ ] = another dose, or the depositor's remark. Unless noted, the rule behind the calls is not given here.

For CCOC(=O)C(=O)C1=C(N2CCOCC2)/C(=C\c2cccc([N+](=O)[O-])c2)CC1 the results were MLLE-PAM2 inh 0.8, eIF4E 4G PPI 4.8, eIF4H inh 79.9, PERK inhibitor 1.1 and PABP polyA inh active.
O=C(CN(Cc1ccco1)C(=O)c1cccc(F)c1)Nc1ccccc1C(F)(F)F was read as MLLE-PAM2 inh -12.4.
CCOCCCn1c(=NC(=O)c2cccs2)c(C#N)cc2c(=O)n3cccc(C)c3nc21 was read as MLLE-PAM2 inh 124.0, eIF4E 4G PPI -1.3, eIF4H inh 54.8, PERK inhibitor -0.5 and PABP polyA inh active.
For COc1cccc(-n2c(SCC(N)=O)nc3ccccc3c2=O)c1 the results were MLLE-PAM2 inh -70.0, eIF4E 4G PPI -3.0, eIF4H inh 58.2*, PERK inhibitor 0.1 and PABP polyA inh inactive.
For Cc1cccc(CC(=O)N2CCCC2)c1 the results were MLLE-PAM2 inh -5.7, eIF4H inh -12.9 and PABP polyA inh inactive.
`CC(C)(C)n1cc(S(=O)(=O)c2ccccc2)[nH]c1=O` gave MLLE-PAM2 inh 4.4, eIF4E 4G PPI -1.0, eIF4H inh active, PERK inhibitor 1.0 and PABP polyA inh active.
COc1ccc2c(c1)c(=O)oc1c(C)c(OCc3ccc(C(=O)O)cc3)ccc12 was read as MLLE-PAM2 inh 1.3, eIF4H inh 70.3 and PABP polyA inh inactive.
O=C(CSc1nnc(SCc2ccccc2)s1)N/N=C/C=C/c1ccco1 was read as MLLE-PAM2 inh -101.8, eIF4E 4G PPI 23.5, eIF4H inh 93.9*, PERK inhibitor 1.7 and PABP polyA inh inactive.
Cc1ccc(Sc2cnc(N)nc2C)cc1 was read as MLLE-PAM2 inh 2.0, eIF4E 4G PPI 0.4, eIF4H inh active, PERK inhibitor 0.7 and PABP polyA inh active.
COc1ccc(N2CSC3=C(C#N)C(c4cccs4)CC(=O)N3C2)cc1 (centres undefined) was read as MLLE-PAM2 inh -41.0, eIF4E 4G PPI 46.9*[fluorescence artefact?], eIF4H inh 15.3*, PERK inhibitor 0.9 and PABP polyA inh active.
Screening CCOC(=O)N1CCN(C(=O)c2ccc(Cl)c(NC(=O)c3cccs3)c2)CC1 returned MLLE-PAM2 inh -5.8.
`Cc1ccc(NC(=O)CN2C(=O)S/C(=C/c3ccc(-c4cc(C(=O)O)ccc4C)o3)C2=O)cc1C` gave MLLE-PAM2 inh -4.4, eIF4E 4G PPI 40.0*, eIF4H inh 37.9, PERK inhibitor -0.2 and PABP polyA inh active.
Screening CCOc1ccc(N(CC(=O)Nc2ccc(C)c(Cl)c2)S(C)(=O)=O)cc1 returned MLLE-PAM2 inh 0.2, eIF4H inh 1.5 and PABP polyA inh inactive.
Screening Cc1cc(C)c2c(c1)NC(C(=O)O)C1CC=CC21 (centres undefined) returned MLLE-PAM2 inh 6.2, eIF4H inh 92.8* and PABP polyA inh active.
`COc1cc2oc(-c3ccc(O)cc3)cc(=O)c2c(O)c1OC` gave MLLE-PAM2 inh 7.9, eIF4E 4G PPI 58.3*, eIF4H inh 6.3 and PABP polyA inh inactive.
`Cc1ccc(-c2ccc(/C=N/N3C(=O)C4C5C=CC(CC5)C4C3=O)o2)c([N+](=O)[O-])c1` (centres undefined) gave MLLE-PAM2 inh 18.5, eIF4E 4G PPI -1.8, eIF4H inh 52.7*, PERK inhibitor -0.3 and PABP polyA inh active.
Screening O=C(CSc1cn[nH]n1)Nc1ccc(O)c(C(=O)O)c1 returned MLLE-PAM2 inh 38.3*, eIF4H inh 7.6 and PABP polyA inh inactive.
Cc1ccc(-c2ccc(/C=C3/NC(=O)NC3=O)o2)cc1[N+](=O)[O-] was read as MLLE-PAM2 inh 19.8, eIF4E 4G PPI -2.6, eIF4H inh inconclusive, PERK inhibitor 0.3 and PABP polyA inh inactive.
CCOC(=O)C1CCN(Cc2c(O)ccc3ccccc23)CC1 was read as MLLE-PAM2 inh 12.7, eIF4E 4G PPI 2.5, eIF4H inh -0.1, PERK inhibitor -0.4 and PABP polyA inh inactive.
Cc1cccc(NC(=O)C(Cc2ccccc2)c2nn[nH]n2)c1C (centres undefined) was read as MLLE-PAM2 inh -0.4, eIF4H inh -7.6 and PABP polyA inh inactive.
O=[N+]([O-])c1cc(CN2CCN(c3cccc(C(F)(F)F)c3)CC2)c2cccnc2c1O was read as eIF4E 4G PPI -2.3, eIF4H inh 47.0, PERK inhibitor 0.2 and PABP polyA inh inactive.
For OCCCNc1ncnc2c1ncn2[C@H]1CN(Cc2ccc(-c3ccccc3)cc2)C[C@@H](CO)O1 the results were MLLE-PAM2 inh -7.0.
O=C(Cc1ccc2ccccc2c1)Nc1ccccc1Br was read as MLLE-PAM2 inh 3.4, eIF4H inh -5.0 and PABP polyA inh inactive.
CCOC(=O)Cn1cc(C#N)c2cccc(CC)c21 was read as MLLE-PAM2 inh -9.8, eIF4E 4G PPI 2.9, eIF4H inh -7.8, PERK inhibitor 3.3* and PABP polyA inh inactive.
CCOC(=O)C(N)CSC1CC(=O)N(c2ccc(C(=O)OC)cc2)C1=O (centres undefined) was read as MLLE-PAM2 inh 34.5, eIF4E 4G PPI 0.9, eIF4H inh -4.2, PERK inhibitor 1.1 and PABP polyA inh inactive.
Screening COc1ccc(C(=O)NCCc2cccc(Cl)c2)cc1OC1CCN(C(C)=O)CC1 returned MLLE-PAM2 inh -7.0, eIF4H inh -3.5 and PABP polyA inh inactive.
Screening O=C(N/N=C/c1ccc([N+](=O)[O-])o1)c1sc2ccccc2c1Cl returned MLLE-PAM2 inh -25.6, eIF4E 4G PPI -3.6, eIF4H inh 72.3*, PERK inhibitor 0.4 and PABP polyA inh inactive.
Screening CC12CC3(C)CC(C)(C1)CC(C(=O)NC(=S)NC(C)(C)C)(C2)C3 returned MLLE-PAM2 inh 42.6*, eIF4E 4G PPI -4.9, eIF4H inh -0.8, PERK inhibitor 0.2 and PABP polyA inh inactive.
O=C(CN1CCOCC1)NN=C(c1ccccc1)c1ccccc1 was read as MLLE-PAM2 inh 8.3, eIF4E 4G PPI 1.2, eIF4H inh 2.4, PERK inhibitor -0.2 and PABP polyA inh inactive.
For NS(=O)(=O)c1ccc(NC(=O)C2(c3ccccc3)CCCC2)cc1 the results were MLLE-PAM2 inh -14.6, eIF4E 4G PPI 1.5, eIF4H inh inconclusive, PERK inhibitor 1.3 and PABP polyA inh active.

High-throughput results deposited in PubChem BioAssay by several laboratories.
